Measured values: ChEMBL document CHEMBL1857833, “Screening and optimization of specific chemical series against human African Trypanosomiasis (HAT)”
Out of some 4,400 compounds screened, about 390 (8.9%) showed an effect of 50% or more. What follows is part of a selection rich in strong results, with near analogues and random picks from the rest.

system: Trypanosoma brucei; experiment: DNDI: Inhibition of Human African Trypanosomiasis, SBRI 427, in vitro at 2 ug.mL-1; type: functional

SMILES | % inhibition [%]
CC(C)C(C)NCc1coc(-c2ccc(O)cc2)n1 (stereo not given) | 33
CCc1ccc(Oc2ncccc2/C(=N/O)NC(C)COC)cc1 (stereo not given) | 87
CCN(CC)CCCNCc1coc(-c2ccc(F)cc2)n1 | -8
Cc1ccc(/C(=N/O)NC2CCc3ccccc32)c(Oc2cc(Cl)ccc2Cl)n1 (stereo not given) | -38
O/N=C(\Nc1ccccc1)c1ccc(Oc2ccc3ccccc3c2)nc1 | -7
Cc1ccc(Oc2ncccc2/C(=N/O)NCc2cccs2)c2c1CCC2 | 99
CCOc1ccccc1-c1nc(CN2CCN(CC)CC2)co1 | 16
CSc1ccccc1Oc1ncccc1/C(=N/O)NCC1CC1 | 99
COc1ccccc1CCNCc1coc(-c2ccccc2Br)n1 | 6
COc1cc(-c2nc(CNCc3cccnc3)co2)cc(OC)c1OC | 25
CCOc1ccccc1-c1nc(CN2CCN(c3ccc(C)cc3C)CC2)co1 | 7
CCN(CC)CCCNCc1coc(-c2cccc(C)c2)n1 | 95
COc1ccc(N2CCN(Cc3coc(-c4ccccc4Cl)n3)CC2)cc1 | -8
N/C(=N\O)c1ccnc(Oc2cccc3c2CCCC3)c1 | 7
CC1CC(C)CN(Cc2coc(-c3cccc4ccccc34)n2)C1 (stereo not given) | 28
C[C@@H]1C(NCc2coc(-c3ccc(O)cc3)n2)C[C@H]2C[C@@H]1C2(C)C (stereo not given in full) | 26
Cc1ccc(C)c(N2CCN(Cc3coc(-c4ccc(F)cc4)n3)CC2)c1 | -12
Cc1cc(C)cc(CN/C(=N\O)c2ccc(Oc3ccc4oc5ccccc5c4c3)nc2)c1 | 32
COCCN/C(=N\O)c1ccnc(Oc2cccc(C(C)C)c2)c1 | 4
COc1ccc(Oc2nc(C)ccc2/C(=N/O)NCC2CCCCC2)cc1 | 24
CCOC(=O)c1cn(Cc2coc(-c3ccc(OCC)cc3)n2)nc1C(F)(F)F | -15
Cc1ccc(Oc2nc(C)ccc2/C(=N/O)NCC(C)(C)C)c(C)c1 | 11
Brc1ccc(-c2nc(CNCCCN3CCOCC3)co2)cc1 | -12
COc1ccccc1CN/C(=N\O)c1ccc(C)nc1OC1CCC1 | 6
COc1cc(CNCc2coc(-c3ccc(C(F)(F)F)cc3)n2)cc(OC)c1 | -1
Cc1ccc(Oc2nc(C)ccc2/C(=N/O)NCc2ccco2)cc1 | 37
CC1CC(C)CN(/C(=N\O)c2ccnc(Oc3cccc(C(C)C)c3)c2)C1 (stereo not given) | 58
Cc1ccc(-c2nc(CN3CCN(C/C=C/c4ccccc4)CC3)co2)cc1 | 8
Cc1cc(C)cc(CN/C(=N\O)c2ccc(Oc3cc(C)cc(C)c3)nc2)c1 | -3
Cc1cc(Oc2ccc(/C(=N/O)N3CCCCCC3)cn2)cc(C(C)C)c1 | 21
